Shown are actives, neighbours in structure and some others; about 2.4% of the full set was active somewhere.
POLB inh = DNA polymerase beta (human) inhibition; P06746; 340,000 compounds, 1.3% hits; Potency, µM (titrated, usually from 114 µM), inactives show top-dose activity change, negative = inhibition, usual class: inhibitors; Pol beta primer extension/strand displacement, fluorescence kinetic; note: % is set by controls: 0 for no effect and ±100 for the full control effect
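10 nM enzyme + cpd, 15 min RT; start with substrate 50 nM final; read 0 min and after 10 min RT. Corrected, normalized data; 4-parameter Hill curve fit.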
POLH inh = inhibitors of human DNA polymerase eta. Potency, µM (top dose mostly 114 µM), for the others: at the top dose activity change, negative = inhibition, usual class: inhibitors. 390,000 compounds, 1.2% hits. recombinant Pol eta, fluorescent DNA replication assay; note: % is set by controls: 0 for no effect and ±100 for the full control effect
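Pol eta (10 nM) was preincubated with compounds for 15 min at room temperature, after which fluorescent replication substrate (50 nM final) was added to start the reaction. Fluorescence was read kinetically at 0 and 10 min.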
POLI inh = inhibitors of human DNA polymerase iota; Pol iota fluorescent replication assay, 10 min; Q9UNA4; 390,000 compounds, 1% hits; Potency, µM (titrated, usually from 115 µM), for inactives: at the highest dose activity, negative = inhibition, most hits filed as inhibitors
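Pol iota at 10 nM preincubated 15 min with compounds at room temperature; reaction started with fluorescent substrate, 50 nM final. Fluorescence read kinetically at 0 and 10 min; buffer-only wells as negative control.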
POLK inh = blocks human DNA polymerase kappa activity; Q9UBT6; Potency, µM (doses to about 107 µM), for the others: at the top dose activity, negative = inhibition, hits mostly inhibitors; purified Pol kappa, fluorescent DNA synthesis assay, 10 min; 400,000 compounds, 0.53% hits; AID 588579; note: % is set by controls: 0 for no effect and ±100 for the full control effect
Target sequence (Q9UBT6 whole entry, looked up): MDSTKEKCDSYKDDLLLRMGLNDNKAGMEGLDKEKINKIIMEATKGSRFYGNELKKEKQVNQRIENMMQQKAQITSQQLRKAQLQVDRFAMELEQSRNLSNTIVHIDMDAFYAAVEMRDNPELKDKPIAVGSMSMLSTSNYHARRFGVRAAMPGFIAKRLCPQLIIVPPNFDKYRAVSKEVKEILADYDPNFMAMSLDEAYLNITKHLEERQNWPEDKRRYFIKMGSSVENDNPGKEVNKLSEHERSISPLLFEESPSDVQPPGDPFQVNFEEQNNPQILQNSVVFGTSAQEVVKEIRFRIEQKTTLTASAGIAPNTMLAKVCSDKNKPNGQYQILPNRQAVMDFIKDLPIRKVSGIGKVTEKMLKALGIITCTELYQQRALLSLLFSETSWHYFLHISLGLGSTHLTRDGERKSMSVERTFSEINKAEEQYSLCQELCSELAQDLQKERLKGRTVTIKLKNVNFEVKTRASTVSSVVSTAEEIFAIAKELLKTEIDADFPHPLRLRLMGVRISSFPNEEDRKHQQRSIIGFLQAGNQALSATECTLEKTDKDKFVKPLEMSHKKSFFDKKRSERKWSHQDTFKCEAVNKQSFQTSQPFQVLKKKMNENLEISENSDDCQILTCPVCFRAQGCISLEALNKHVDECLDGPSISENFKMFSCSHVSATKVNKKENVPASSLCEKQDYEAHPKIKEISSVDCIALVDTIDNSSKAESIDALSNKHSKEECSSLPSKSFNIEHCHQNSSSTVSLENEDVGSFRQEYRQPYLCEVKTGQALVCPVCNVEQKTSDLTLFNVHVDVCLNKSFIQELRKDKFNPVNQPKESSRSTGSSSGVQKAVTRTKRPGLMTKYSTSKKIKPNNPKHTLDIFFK
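Here, compound and 10 nM enzyme are combined for 15 min at room temperature; adding 50 nM substrate (final) starts DNA synthesis, tracked by fluorescence at 0 and 10 min against buffer-only wells.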
L3MBTL1 inh = L3MBTL1 (human) inhibition. Q9Y468. 230,000 compounds, 0.66% hits. Potency, µM (titrated, usually from 57.1 µM), for inactives: top-dose activity, negative = inhibition, actives largely listed as inhibitors. AlphaScreen L3MBTL1–H3K9me1 peptide binding; note: % is set by controls: 0 for no effect and ±100 for the full control effect; nearly all actives have a fitted effect of over 60% in size
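Displacement of a biotinylated histone H3(1-15) peptide monomethylated at Lys9 (75 nM) from L3MBTL1 (50 nM) was measured by AlphaScreen after a 30 min room-temperature compound incubation; cefsulodin titration served as intraplate control.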
* marks the source's active call; other numbers are inactive results; [ ] = remark or other dose. Calls come from the whole dose curve; as a rule, active = well fitted curve in the direction sought with a large enough effect; inconclusive = small, poorly fitted or top-dose-only effect, or another doubt; inactive = no such curve, though single readings can be large; an effect the other way counts as inactive or inconclusive. Potency is the fitted concentration of half-maximal effect.

What do the screens show for `Cc1csc[n+]1CC(=O)c1ccccc1`?
POLI inh: 12%; POLK inh: -14%

What do the screens show for `CC(C)CCCC(C)CCCC(C)CCCC(C)C(=O)O` (configuration not stated)?
POLK inh: 30µM*

Results for Cc1noc(C)c1-c1nc(NC2CCNCC2)c2ccccc2n1 ?
POLK inh: -3%[60.1 µM]

Results for CC1CN(C(=O)c2cc(S(=O)(=O)N3CCCCC3)ccc2Cl)CC(C)O1 (configuration not stated) ?
POLH inh: -19%; POLI inh: 9%; POLK inh: 0%; L3MBTL1 inh: -2%

Results for COc1ccc(NCc2ccc([N+](=O)[O-])s2)c(OC)c1 ?
POLB inh: 22µM*; POLH inh: inconclusive; POLI inh: -9%; POLK inh: -28%; L3MBTL1 inh: inconclusive

What do the screens show for `O=c1[nH]c(/C=C\c2cccc(O)c2)nc(O)c1[N+](=O)[O-]`?
POLB inh: -25%; POLH inh: -18%; POLI inh: inconclusive; POLK inh: -4%; L3MBTL1 inh: 3%

Results for CC(C)(COP(=O)(O)OP(=O)(O)OC[C@H]1O[C@@H](n2cnc3c(N)ncnc32)[C@H](O)[C@@H]1OP(=O)(O)O)C(O)C(=O)NCCC(=O)NCCS (some centres not stated) ?
POLK inh: -6%[19.4 µM]

How did Cc1cc(-c2nnc(SCC(=O)c3ccc4c(c3)OCCO4)o2)no1 do in these assays?
POLB inh: 40µM*; POLH inh: -13%; POLI inh: 54%; POLK inh: -7%; L3MBTL1 inh: -17%

What do the screens show for `CN1CCN(C2CCN(Cc3ccc(O)c4ncccc34)CC2)CC1`?
POLH inh: -15%; POLI inh: -1%; POLK inh: -3%; L3MBTL1 inh: 14µM*

How did N[C@H](C(=O)O)C1[C@H](C(=O)O)[C@H]1C(=O)O (some centres not stated) do in these assays?
POLK inh: -7%[19.4 µM]

How did Cc1c(CCC(=O)O)c(=O)oc2cc3occ(-c4ccc(Cl)cc4)c3cc12 do in these assays?
POLB inh: inconclusive; POLH inh: 22µM*; POLI inh: inconclusive; POLK inh: -7%

What do the screens show for `CCCOCc1cc(CN2CCN(c3cccc(Cl)c3)CC2)c(O)c2ncccc12`?
POLB inh: 24%; POLH inh: -17%; POLI inh: -22%; POLK inh: 0%

What do the screens show for `COc1cc(/C=N/NC(=O)c2cccnc2)ccc1OCC(=O)Nc1ccc(C)cc1`?
POLB inh: 13µM*; POLH inh: inconclusive; POLI inh: inconclusive; POLK inh: inconclusive; L3MBTL1 inh: 9%

What do the screens show for `COc1ccc(-c2cc(-c3ccco3)[nH]c(=O)c2C#N)cc1`?
POLB inh: inconclusive; POLH inh: inconclusive; POLI inh: 27%; POLK inh: 0%

What do the screens show for `Nc1c(C(=O)Nc2ccc(S(=O)(=O)N3CCCC3)cc2)sc2nc3ccc(OC(F)(F)F)cc3cc12`?
POLB inh: 28µM*; POLH inh: 40µM*; POLI inh: inconclusive; POLK inh: -6%; L3MBTL1 inh: -34%

What do the screens show for `CC1=NN(c2ccccc2C)C(=O)C1`?
POLH inh: -14%; POLI inh: 3.2µM*; POLK inh: 4%

What do the screens show for `COc1ccc(S(=O)(=O)c2cnc(SCC(=O)Nc3cc(F)ccc3C)[nH]c2=O)cc1Cl`?
POLB inh: 50µM*; POLH inh: inconclusive; POLI inh: -18%; POLK inh: -29%

What do the screens show for `Cc1ccccc1C(=O)NC(CC(C)C)C(=O)OCc1cc(=O)n2cc(Br)ccc2n1` (configuration not stated)?
POLB inh: 47%; POLH inh: -15%; POLI inh: -1%; POLK inh: -22%; L3MBTL1 inh: 6%

Source: PubChem BioAssay
